Experimental findings from PubChem BioAssay (NCI) are described below.

Compounds without any hit were thinned out: in the full panel of roughly 83,000, 20% have a hit.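 Growth was measured after 48 h exposure to one concentration of compound in 96-well plates. Values under 10 count as active.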 Unmarked numbers belong to inactive results. Activity calls are given as the source filed them.

The test system of this experiment is CAKI-1 renal. The experiment in a line: NCI-60 one-dose screen, 48 h (100 = growth as untreated, 0 = no growth, -100 = all killed). To be noted: 10 µM unless noted.
Take `CCNC(=O)CCCCC(=O)c1c(C)[nH]c(/C=C2\N=C(c3ccc[nH]3)C=C2OC)c1C`: the growth was -29.9% (active). Next, `CC(=O)OCC1OC(OCC2OC(OC(C)=O)C(OC(C)=O)C(OC(C)=O)C2OC(C)=O)C(OC(C)=O)C(OC(C)=O)C1OC(C)=O` (stereo not given): 94.7%; `Clc1ccc([I+]c2ccc(Cl)cc2Cl)c(Cl)c1`: 27%; `CCC(=O)Oc1cc(/C=C/C(=O)O[C@H]2C[C@H]3CN4CCc5c([nH]c6cc(OC)ccc56)[C@@H]4C[C@@H]3[C@@H](C(=O)OC)[C@@H]2OC)ccc1OC`: 45.6%.

On to `COC1=CC(c2ccc[nH]2)=N/C1=C\c1[nH]c(C)c(C(=O)CCCCC(=O)NCc2ccccc2)c1C`, for which the growth is -9.17% (active). For the molecule `COc1ccc(-c2nnc(COc3ccc(NS(=O)(=O)c4ccc(OC)cc4)cc3F)o2)cc1`, the growth was 64.1%.

Turning to `CN1CCN(c2ccc3cc(-c4nc5ccccc5[nH]4)c(=O)oc3c2)CC1`, the growth is 84.8%. In the case of `CCC1=C[C@@H]2CN(C1)Cc1c([nH]c3ccccc13)[C@@](C(=O)OC)(c1cc3c(cc1OC)N(C=O)[C@H]1[C@@](O)(C(=O)OC)[C@H](OC(C)=O)[C@]4(CC)[C@@H]5C[C@@H]5CN5CC[C@]31[C@@H]54)C2` it was 8.29% (active); in that of `O=S(=O)(c1ccccc1)n1ccc(-c2ccc3c(c2)CCO3)n1`, 75.3%. Next, `COC1=CC(c2ccc[nH]2)=N/C1=C\c1[nH]c(C)c(CCCn2cc(CCCCCCCCC[C@@H]3Cc4cc(O)ccc4C4CC[C@]5(C)[C@@H](O)CC[C@H]5C43)nn2)c1C` (stereo not given in full): 71%.
